# According to PMC7862700, “An all-to-all approach to the identification of sequence-specific readers for epigenetic DNA modifications on cytosine”:
# What was measured:
# Experiment in all cases: DAPPL (digital affinity profiling via proximity ligation, sequencing); 10 mM Tris-HCl pH 7.5, 50 mM NaCl, 1 mM DTT, 4% glycerol, room temperature, 30 min; GST-TFs on glutathione beads, 16-mer random dsDNA library, 0.1% formaldehyde crosslink after washing; high values mean tight binding
# [1] = molecular target: T1, FEV (Homo sapiens, UniProt Q99581 1-238); settings: protein: recombinant; tags: N-terminal GST; dsDNA, one strand shown
# T1 sequence: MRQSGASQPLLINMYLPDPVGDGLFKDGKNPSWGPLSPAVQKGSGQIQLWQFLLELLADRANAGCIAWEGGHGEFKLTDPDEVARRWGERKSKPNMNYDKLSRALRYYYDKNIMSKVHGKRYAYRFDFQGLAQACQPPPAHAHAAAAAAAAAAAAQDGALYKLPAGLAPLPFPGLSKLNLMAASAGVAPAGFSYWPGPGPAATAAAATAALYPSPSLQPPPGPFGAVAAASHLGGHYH
# How it was run: (§1)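 Binding signal is defined as a hexamer's read frequency for one factor over its frequency for the tag-only sample. To obtain reads, GST-fused human transcription factors were expressed in yeast, captured on glutathione beads, barcoded with DNA and pooled with that sample. Pools met 200 nmole of a 16-mer random double-stranded DNA library in Tris/NaCl/DTT/glycerol buffer for 30 min at room temperature before washing, 0.1% formaldehyde crosslinking, proximity ligation (BsaI/T4 ligase, 1 h, 37 °C), PCR and Illumina NextSeq500 sequencing.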
# [2] = molecular target: ETV5 (Homo sapiens, UniProt P41161 1-510); settings: protein: recombinant; tags: N-terminal GST; dsDNA, one strand shown
# How it was run: as §1
# [3] = molecular target: HSF1 (Homo sapiens, UniProt Q00613 1-529); settings: protein: recombinant; tags: N-terminal GST; chain copies: 3; dsDNA, one strand shown
# How it was run: as §1
# [4] = molecular target: T2, SPIC (Homo sapiens, UniProt Q8N5J4 1-248); settings: protein: recombinant; tags: N-terminal GST; dsDNA, one strand shown
# T2 sequence: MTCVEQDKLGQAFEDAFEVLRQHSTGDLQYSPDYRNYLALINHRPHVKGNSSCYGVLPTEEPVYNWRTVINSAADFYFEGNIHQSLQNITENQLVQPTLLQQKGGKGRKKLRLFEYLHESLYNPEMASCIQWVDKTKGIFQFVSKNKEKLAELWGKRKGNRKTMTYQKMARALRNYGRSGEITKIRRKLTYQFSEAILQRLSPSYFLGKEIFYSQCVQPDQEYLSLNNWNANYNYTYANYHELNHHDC
# How it was run: as §1
# [5] = molecular target: ELF4 (Homo sapiens, UniProt Q99607 1-663); settings: protein: recombinant; tags: N-terminal GST; dsDNA, one strand shown
# How it was run: as §1
# [6] = molecular target: T3, ELK4 (Homo sapiens, UniProt P28324-2 1-405); settings: protein: recombinant; tags: N-terminal GST; dsDNA, one strand shown
# T3 sequence: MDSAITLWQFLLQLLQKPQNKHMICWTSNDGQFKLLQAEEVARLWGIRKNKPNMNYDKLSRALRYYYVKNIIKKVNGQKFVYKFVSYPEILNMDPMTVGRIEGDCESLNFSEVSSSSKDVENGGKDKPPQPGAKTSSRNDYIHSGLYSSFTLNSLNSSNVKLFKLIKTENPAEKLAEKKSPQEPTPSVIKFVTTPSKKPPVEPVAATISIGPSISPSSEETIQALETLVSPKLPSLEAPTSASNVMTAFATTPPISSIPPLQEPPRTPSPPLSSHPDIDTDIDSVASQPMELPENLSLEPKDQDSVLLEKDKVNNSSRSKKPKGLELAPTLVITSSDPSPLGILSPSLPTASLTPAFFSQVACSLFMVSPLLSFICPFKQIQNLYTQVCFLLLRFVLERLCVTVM
# How it was run: as §1
# [7] = molecular target: T4, ETV2 (Homo sapiens, UniProt O00321 1-342); settings: protein: recombinant; tags: N-terminal GST; dsDNA, one strand shown
# T4 sequence: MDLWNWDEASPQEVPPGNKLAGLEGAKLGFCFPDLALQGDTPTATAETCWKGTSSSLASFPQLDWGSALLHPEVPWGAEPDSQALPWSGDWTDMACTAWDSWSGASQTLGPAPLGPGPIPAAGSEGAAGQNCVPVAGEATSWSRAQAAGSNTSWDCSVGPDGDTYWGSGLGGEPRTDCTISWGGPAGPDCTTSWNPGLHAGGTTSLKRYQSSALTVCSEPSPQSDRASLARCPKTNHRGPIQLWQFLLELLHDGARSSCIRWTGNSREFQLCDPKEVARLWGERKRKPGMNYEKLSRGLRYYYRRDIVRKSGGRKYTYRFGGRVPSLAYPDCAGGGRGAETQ
# How it was run: as §1
# [8] = molecular target: T5, ELF3 (Homo sapiens, UniProt P78545 1-371); settings: protein: recombinant; tags: N-terminal GST; dsDNA, one strand shown
# T5 sequence: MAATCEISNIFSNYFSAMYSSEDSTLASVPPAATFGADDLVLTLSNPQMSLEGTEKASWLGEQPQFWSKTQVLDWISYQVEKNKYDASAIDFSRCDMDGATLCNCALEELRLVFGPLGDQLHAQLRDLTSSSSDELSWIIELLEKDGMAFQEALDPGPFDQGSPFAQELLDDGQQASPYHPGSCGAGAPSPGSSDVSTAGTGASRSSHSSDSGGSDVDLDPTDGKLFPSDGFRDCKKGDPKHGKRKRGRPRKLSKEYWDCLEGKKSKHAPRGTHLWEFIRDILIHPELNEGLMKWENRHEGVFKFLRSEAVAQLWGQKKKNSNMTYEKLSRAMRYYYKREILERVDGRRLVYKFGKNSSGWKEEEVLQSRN
# How it was run: as §1
# [9] = molecular target: CRX (Homo sapiens, UniProt O43186 1-299); settings: protein: recombinant; tags: N-terminal GST; dsDNA, one strand shown
# How it was run: as §1
# [10] = molecular target: ETV1 (Homo sapiens, UniProt P50549 1-477); settings: protein: recombinant; tags: N-terminal GST; dsDNA, one strand shown
# How it was run: as §1
# [11] = molecular target: T6, ERF (Homo sapiens, UniProt P50548 1-548); settings: protein: recombinant; tags: N-terminal GST; dsDNA, one strand shown
# T6 sequence: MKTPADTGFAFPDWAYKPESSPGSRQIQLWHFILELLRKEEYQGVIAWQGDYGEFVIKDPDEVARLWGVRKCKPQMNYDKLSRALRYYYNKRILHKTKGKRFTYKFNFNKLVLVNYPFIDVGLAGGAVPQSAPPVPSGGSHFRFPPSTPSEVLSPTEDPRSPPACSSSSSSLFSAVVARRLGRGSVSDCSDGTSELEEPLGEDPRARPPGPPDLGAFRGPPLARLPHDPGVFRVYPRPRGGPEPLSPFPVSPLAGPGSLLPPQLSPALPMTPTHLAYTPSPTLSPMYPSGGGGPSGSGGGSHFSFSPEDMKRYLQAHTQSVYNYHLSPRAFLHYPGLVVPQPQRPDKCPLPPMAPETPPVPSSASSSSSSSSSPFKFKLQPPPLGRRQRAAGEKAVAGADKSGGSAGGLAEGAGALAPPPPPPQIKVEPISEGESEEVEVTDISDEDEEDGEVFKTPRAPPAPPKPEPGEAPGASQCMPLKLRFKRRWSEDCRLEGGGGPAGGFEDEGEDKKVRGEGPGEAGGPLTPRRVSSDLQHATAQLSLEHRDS
# How it was run: as §1
# [12] = molecular target: T7, ETV3L (Homo sapiens, UniProt Q6ZN32 1-361); settings: protein: recombinant; tags: N-terminal GST; dsDNA, one strand shown
# T7 sequence: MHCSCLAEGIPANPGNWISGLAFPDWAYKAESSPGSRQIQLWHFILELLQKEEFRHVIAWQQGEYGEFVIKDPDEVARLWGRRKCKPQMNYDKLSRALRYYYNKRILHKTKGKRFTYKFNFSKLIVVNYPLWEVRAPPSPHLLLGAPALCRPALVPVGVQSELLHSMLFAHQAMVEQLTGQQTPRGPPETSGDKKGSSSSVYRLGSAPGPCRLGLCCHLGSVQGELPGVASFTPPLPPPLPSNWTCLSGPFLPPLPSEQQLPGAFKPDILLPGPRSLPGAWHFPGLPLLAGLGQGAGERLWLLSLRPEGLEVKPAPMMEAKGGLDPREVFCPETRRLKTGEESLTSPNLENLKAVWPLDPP
# How it was run: as §1
# [13] = molecular target: T8, ETS2 (Homo sapiens, UniProt P15036 1-469); settings: protein: recombinant; tags: N-terminal GST; dsDNA, one strand shown
# T8 sequence: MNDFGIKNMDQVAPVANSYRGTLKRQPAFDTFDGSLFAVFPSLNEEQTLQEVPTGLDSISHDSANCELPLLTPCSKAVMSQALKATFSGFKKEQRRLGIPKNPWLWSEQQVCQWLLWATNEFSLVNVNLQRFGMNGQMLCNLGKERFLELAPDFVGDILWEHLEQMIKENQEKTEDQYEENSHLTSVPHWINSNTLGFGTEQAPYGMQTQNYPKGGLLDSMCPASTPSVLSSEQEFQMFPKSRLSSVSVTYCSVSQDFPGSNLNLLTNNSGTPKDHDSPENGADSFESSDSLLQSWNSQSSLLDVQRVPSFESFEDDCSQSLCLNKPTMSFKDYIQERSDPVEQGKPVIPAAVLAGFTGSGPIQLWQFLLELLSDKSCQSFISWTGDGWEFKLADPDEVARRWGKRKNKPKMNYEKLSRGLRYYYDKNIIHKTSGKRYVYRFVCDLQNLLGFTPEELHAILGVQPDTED
# How it was run: as §1
# [14] = molecular target: T9, SPDEF (Homo sapiens, UniProt O95238 1-335); settings: protein: recombinant; tags: N-terminal GST; dsDNA, one strand shown
# T9 sequence: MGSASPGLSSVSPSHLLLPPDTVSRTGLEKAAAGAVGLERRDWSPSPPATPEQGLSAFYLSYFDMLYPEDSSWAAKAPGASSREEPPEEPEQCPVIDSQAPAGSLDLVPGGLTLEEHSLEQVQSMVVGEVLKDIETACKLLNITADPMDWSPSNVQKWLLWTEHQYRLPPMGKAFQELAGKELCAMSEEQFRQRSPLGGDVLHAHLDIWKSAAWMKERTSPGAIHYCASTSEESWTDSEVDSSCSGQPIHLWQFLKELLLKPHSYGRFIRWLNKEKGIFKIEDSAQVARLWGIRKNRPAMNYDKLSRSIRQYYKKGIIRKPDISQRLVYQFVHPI
# How it was run: as §1
# [15] = molecular target: T10, ETV7 (Homo sapiens, UniProt Q9Y603 1-341); settings: protein: recombinant; tags: N-terminal GST; dsDNA, one strand shown
# T10 sequence: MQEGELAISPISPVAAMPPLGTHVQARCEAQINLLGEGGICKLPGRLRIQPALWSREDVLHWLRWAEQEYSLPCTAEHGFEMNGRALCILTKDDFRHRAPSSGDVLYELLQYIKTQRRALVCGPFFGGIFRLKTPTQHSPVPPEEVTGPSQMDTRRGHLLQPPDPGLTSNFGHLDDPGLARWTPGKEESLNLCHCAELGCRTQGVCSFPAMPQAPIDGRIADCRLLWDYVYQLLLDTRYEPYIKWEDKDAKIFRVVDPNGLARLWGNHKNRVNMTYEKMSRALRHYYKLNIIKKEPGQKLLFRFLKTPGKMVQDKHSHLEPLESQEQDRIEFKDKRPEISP
# How it was run: as §1
# [16] = molecular target: T11, ELF5 (Homo sapiens, UniProt Q9UKW6-2 1-255); settings: protein: recombinant; tags: N-terminal GST; dsDNA, one strand shown
# T11 sequence: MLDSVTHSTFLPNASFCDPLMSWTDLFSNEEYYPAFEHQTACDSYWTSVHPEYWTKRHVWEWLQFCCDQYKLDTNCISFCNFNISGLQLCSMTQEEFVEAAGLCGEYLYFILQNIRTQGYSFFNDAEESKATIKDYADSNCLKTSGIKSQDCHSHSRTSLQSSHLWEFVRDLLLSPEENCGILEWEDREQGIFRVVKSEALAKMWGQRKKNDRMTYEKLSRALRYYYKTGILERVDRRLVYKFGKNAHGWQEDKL
# How it was run: as §1
# [17] = molecular target: T12, ETV3 (Homo sapiens, UniProt P41162-2 1-143); settings: protein: recombinant; tags: N-terminal GST; dsDNA, one strand shown
# T12 sequence: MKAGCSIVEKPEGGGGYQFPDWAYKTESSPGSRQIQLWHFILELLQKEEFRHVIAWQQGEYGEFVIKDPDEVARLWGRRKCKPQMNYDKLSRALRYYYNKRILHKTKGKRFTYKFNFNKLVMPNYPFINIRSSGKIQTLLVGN
# How it was run: as §1
# [18] = molecular target: ETV6 (Homo sapiens, UniProt P41212 1-452); settings: protein: recombinant; tags: N-terminal GST; dsDNA, one strand shown
# How it was run: as §1
# Chain of ETV1 (P50549 whole entry): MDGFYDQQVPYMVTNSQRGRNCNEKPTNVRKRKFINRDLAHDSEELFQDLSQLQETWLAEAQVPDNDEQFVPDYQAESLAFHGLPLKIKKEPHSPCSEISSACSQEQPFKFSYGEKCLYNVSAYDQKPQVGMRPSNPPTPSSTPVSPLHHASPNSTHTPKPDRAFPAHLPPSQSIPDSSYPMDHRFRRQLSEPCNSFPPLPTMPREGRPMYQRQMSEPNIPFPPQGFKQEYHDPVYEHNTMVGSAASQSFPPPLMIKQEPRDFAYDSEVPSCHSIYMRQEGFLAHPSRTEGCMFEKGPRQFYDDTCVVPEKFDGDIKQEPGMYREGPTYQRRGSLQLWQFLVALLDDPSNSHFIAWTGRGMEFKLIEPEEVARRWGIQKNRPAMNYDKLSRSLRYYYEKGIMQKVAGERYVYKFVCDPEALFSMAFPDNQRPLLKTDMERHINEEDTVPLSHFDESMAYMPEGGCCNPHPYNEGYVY
# Chain of ETV6 (P41212 whole entry): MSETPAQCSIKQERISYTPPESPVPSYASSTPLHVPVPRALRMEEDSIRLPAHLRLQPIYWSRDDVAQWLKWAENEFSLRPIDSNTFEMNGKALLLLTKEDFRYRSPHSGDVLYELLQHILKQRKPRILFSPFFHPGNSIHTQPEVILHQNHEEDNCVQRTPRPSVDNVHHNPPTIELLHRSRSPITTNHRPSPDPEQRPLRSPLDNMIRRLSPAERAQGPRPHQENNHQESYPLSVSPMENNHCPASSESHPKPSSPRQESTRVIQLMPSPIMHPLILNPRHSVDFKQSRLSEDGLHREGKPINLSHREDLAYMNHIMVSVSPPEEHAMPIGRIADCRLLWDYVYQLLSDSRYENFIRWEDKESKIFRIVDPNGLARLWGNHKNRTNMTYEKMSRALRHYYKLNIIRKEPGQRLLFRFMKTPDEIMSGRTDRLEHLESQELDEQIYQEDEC
# Chain of ETV5 (P41161 whole entry): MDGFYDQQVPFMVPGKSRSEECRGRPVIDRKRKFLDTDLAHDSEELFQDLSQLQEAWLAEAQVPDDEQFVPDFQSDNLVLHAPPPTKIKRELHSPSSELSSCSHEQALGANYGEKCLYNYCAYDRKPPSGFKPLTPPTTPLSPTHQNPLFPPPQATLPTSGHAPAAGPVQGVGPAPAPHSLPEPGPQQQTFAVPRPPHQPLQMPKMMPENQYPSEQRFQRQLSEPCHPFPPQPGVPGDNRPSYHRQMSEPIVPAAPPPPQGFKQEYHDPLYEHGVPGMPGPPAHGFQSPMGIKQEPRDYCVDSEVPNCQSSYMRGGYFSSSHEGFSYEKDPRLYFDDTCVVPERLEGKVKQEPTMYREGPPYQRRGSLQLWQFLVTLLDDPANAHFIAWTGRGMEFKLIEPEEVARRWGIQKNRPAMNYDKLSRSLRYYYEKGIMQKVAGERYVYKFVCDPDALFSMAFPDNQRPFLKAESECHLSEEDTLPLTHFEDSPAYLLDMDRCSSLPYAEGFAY
# Chain of ELF4 (Q99607 whole entry): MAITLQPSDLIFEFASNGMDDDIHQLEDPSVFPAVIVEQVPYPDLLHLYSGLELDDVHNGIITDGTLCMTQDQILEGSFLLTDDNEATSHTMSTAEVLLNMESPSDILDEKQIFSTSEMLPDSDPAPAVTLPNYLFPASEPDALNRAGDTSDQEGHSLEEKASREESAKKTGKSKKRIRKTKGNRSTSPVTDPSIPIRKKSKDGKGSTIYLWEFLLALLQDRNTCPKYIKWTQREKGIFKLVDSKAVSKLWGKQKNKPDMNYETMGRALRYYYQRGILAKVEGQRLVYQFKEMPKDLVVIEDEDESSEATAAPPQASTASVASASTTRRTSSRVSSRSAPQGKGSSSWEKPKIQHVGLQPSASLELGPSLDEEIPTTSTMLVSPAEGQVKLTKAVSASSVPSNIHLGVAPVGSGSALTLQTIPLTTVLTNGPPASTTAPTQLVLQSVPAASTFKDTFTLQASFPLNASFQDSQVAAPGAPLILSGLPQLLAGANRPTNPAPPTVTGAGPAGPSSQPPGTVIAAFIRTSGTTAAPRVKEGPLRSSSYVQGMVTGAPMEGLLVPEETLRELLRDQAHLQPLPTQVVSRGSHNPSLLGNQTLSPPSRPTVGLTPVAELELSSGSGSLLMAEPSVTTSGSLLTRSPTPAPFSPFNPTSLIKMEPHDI
# Chain of CRX (O43186 whole entry): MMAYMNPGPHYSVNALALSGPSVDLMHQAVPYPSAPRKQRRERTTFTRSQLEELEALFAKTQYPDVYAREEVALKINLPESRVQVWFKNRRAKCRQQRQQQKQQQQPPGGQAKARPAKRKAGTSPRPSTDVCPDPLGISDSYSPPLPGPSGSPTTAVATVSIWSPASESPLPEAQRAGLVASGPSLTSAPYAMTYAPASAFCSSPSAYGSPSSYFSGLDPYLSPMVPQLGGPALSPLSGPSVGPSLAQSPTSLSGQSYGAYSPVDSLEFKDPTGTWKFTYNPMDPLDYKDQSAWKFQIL
# Chain of HSF1 (Q00613 whole entry): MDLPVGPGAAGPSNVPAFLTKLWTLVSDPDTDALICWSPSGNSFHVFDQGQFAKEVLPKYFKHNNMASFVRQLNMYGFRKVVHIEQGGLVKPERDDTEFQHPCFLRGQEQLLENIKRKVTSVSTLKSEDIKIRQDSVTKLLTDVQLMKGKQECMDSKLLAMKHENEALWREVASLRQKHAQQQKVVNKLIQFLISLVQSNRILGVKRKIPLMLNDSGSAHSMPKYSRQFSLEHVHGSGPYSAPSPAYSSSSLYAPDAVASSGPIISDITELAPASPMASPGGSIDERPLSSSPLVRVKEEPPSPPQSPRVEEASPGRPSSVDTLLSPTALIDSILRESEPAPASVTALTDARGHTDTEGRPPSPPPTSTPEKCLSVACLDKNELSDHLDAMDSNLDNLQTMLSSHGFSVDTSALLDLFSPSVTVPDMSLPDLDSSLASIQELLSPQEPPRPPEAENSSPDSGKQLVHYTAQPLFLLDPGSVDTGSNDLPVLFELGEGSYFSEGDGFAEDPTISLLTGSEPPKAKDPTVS
sequence,measurement,setting,value
AACTCC,binding signal,[1],"1.32 fold enrichment (6-mer frequency, TF over GST control)"
same,binding signal,[2],"1.32 fold enrichment (6-mer frequency, TF over GST control)"
same,binding signal,[3],"1.23 fold enrichment (6-mer frequency, TF over GST control)"
same,binding signal,[4],"1.32 fold enrichment (6-mer frequency, TF over GST control)"
same,binding signal,[5],"1.3 fold enrichment (6-mer frequency, TF over GST control)"
same,binding signal,[6],"1.13 fold enrichment (6-mer frequency, TF over GST control)"
same,binding signal,[7],"1.23 fold enrichment (6-mer frequency, TF over GST control)"
same,binding signal,[8],"1.13 fold enrichment (6-mer frequency, TF over GST control)"
same,binding signal,[9],"1.19 fold enrichment (6-mer frequency, TF over GST control)"
same,binding signal,[10],"1.26 fold enrichment (6-mer frequency, TF over GST control)"
same,binding signal,[11],"1.36 fold enrichment (6-mer frequency, TF over GST control)"
same,binding signal,[12],"1.27 fold enrichment (6-mer frequency, TF over GST control)"
same,binding signal,[13],"1.32 fold enrichment (6-mer frequency, TF over GST control)"
same,binding signal,[14],"1.33 fold enrichment (6-mer frequency, TF over GST control)"
same,binding signal,[15],"1.31 fold enrichment (6-mer frequency, TF over GST control)"
same,binding signal,[16],"1.32 fold enrichment (6-mer frequency, TF over GST control)"
same,binding signal,[17],"1.34 fold enrichment (6-mer frequency, TF over GST control)"
same,binding signal,[18],"1.4 fold enrichment (6-mer frequency, TF over GST control)"
